A selection: hits, their analogues and other compounds. The true share with any hit is near 21%.
AMA1 RON2 block: inhibitors of Plasmodium falciparum AMA1-RON2 interaction; 360,000 compounds, 0.2% hits; Potency, µM (series often up to 58.2 µM), for the others: top-dose activity change, negative = inhibition, hits mostly inhibitors; AlphaScreen AMA1-biotinylated RON2 peptide binding; AID 720542;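 further: potency means the concentration at half of the fitted maximal effect; 0% = vehicle wells and -100% = peptide control; nearly all actives have a fitted effect of over 45% in size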
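AMA1 (3D7) with his tag at 25 nM final met compounds first, then biotinylated RON2 peptide at 25 nM; detection used donor plus acceptor beads, 10 µg/mL apiece, read by AlphaScreen after 30 min at room temperature.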
Pf growth 96h: inhibits malaria parasite growth, 96 h | P. falciparum luciferase reporter growth, 96 h | Potency, µM (doses to about 28.7 µM), inactives show at the highest dose activity change, negative = inhibition, hits mostly inhibitors | 320,000 compounds, 6.9% hits; further: potency means the concentration at half of the fitted maximal effect; on the % scale 0 is the no-effect control and ±100 the full control effect
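Luminescence readout: decreased luciferase signal marks inhibited growth of reporter-expressing P. falciparum in infected red cells (2% hematocrit, 0.05% parasitemia final), exposed to compound two generations (96 h, 37 C, 5% CO2).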
Pf growth 48h: P. falciparum growth inhibition at 48 hours (one generation). P. falciparum luciferase growth in erythrocytes, 48 h. Potency, µM (titrated, usually from 28.7 µM), without a hit: at the top dose activity change, negative = inhibition, most hits filed as inhibitors. 310,000 compounds, 5.9% hits. AID 504832; further: potency means the concentration at half of the fitted maximal effect; on the % scale 0 is the no-effect control and ±100 the full control effect
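Cell-based growth assay: transgenic P. falciparum expressing firefly luciferase, cultured in red cells within RPMI 1640 containing 0.5% w/v Albumax, 24 mM bicarbonate and gentamycin. A drop in luciferase activity indicates inhibition.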
HCV inh: HCV inhibition. Potency, µM (highest dose often 41.8 µM), without a hit: at the highest dose activity change, negative = inhibition, actives largely listed as inhibitors. 340,000 compounds, 3.4% hits. AID 651820. Huh7.5.1 HCVcc-Cre infection, luciferase reporter, 44 h; further: potency means the concentration at half of the fitted maximal effect; on the % scale 0 is the no-effect control and ±100 the full control effect
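1,000 cells/well; 4 h culture; + compound; + HCVcc-Cre (~0.5 moi); 44 h; luciferase substrate, RT 15 min; read 15 sec.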
CHX counter: counter-screen hit for Shiga toxin inhibitors, cycloheximide; max response, %; 300,000 compounds, 12% hits; cell reporter, cycloheximide protein synthesis inhibition counterscreen; in the data active means max response mostly above about 13%, no sharp cut-off; inactive means mostly below about 14%; further: read at 38.3 µM for the half of the compounds with a filed dose; 0% is about no effect
Shiga inhibitor: blocks Shiga toxin action in Vero cells | 290,000 compounds, 9.2% hits | AID 2315 | Vero cells, Shiga toxin protein synthesis inhibition reporter | inhibition, % at 38.7 µM; in the data active means inhibition mostly above about 28%, no sharp cut-off; inactive means mostly below about 43%; further: 0% is about no effect
Numbers without * were called inactive; ? = inconclusive; nt = not tested or not shown; [ ] = another dose, or the depositor's remark. Unless noted, the call rests on the fitted dose curve; in most records, active means well fitted curve in the direction sought with a large enough effect; inconclusive means small, poorly fitted or top-dose-only effect, or another doubt; inactive means no such curve, though single readings can be large; an effect the other way counts as inactive or inconclusive.

SMILES	AMA1 RON2 block	Pf growth 96h	Pf growth 48h	HCV inh	CHX counter	Shiga inhibitor
CC(C)c1ccc(/C=N/N2CCN(c3ccccn3)CC2)cc1	-4%	17%	44%	-5%	21*	43*
CCCCOc1c(Cl)cc(CNC(C)(C)CO)cc1OCC	0%	14%	?	?	-4	-10
C#CCN(C[C@@H]1[C@@H](OC(=O)Nc2cccs2)[C@@H](OC(=O)Nc2cccs2)Cn2c(=O)n(CCCCCC)c(=O)n21)S(=O)(=O)c1ccc(C)cc1	-3%	nt	nt	nt	nt	nt
O=C(CCC(=O)c1ccc[nH]1)c1ccc(Cl)cc1	11%	184%	202%	18%	46*	100*
O=C(Nc1cc2c(cc1C(=O)O)OCCCO2)c1ccc(C(F)(F)F)cc1	-19%	196%	118%	14%	44*	76*
COc1cc2c(c(OC)c1OC)-c1ccc(SC)c(=O)cc1C(NC=O)CC2 (configuration not stated)	1%	nt	nt	-40%	nt	nt
CC(OC(=O)C1CCCCC1)C(=O)Nc1ccc(S(N)(=O)=O)cc1 (configuration not stated)	0%	15%	16%	-3%	nt	nt
Cc1ccc(CNC(=O)CN(C)S(=O)(=O)c2cccs2)cc1	48%	?	17%	8%	28*	23
O=C(NC1CCN(Cc2ccccc2)CC1)c1cccc(S(=O)(=O)Nc2ccc(SC(F)F)cc2)c1	-6%	nt	nt	2.8µM*	nt	nt
CC(C)(C)C(=O)OCc1cn(-c2ccccc2)nn1	4%	44%	26%	5%	30*	59*
CCc1ccc(CN2CCC(C(=O)Nc3ccc(Oc4ccccc4)nc3)CC2)o1	-4%	-40%	?	11µM*	3	-10
COc1ccc(-c2n[nH]c(=S)n2-c2cc(OC)ccc2OC)cc1	71%	?	-3%	3%	1	-2
c1ccc(N2CCN(c3ncnc4scc(-c5cccs5)c34)CC2)cc1	-12%	-27%	?	11µM*	1	-3
COc1ccccc1NC(=O)c1ccc(NC(=O)CN2CCN(C(=O)c3ccco3)CC2)cc1	0%	?	-24%	?	-2	15
CS(=O)(=O)N1CCc2cc(C(=O)Nc3ccc(COCC(F)(F)F)cc3)ccc21	-2%	?	?	11µM*	-8	nt
CCCC(C(=O)Nc1ccc(C)c(S(=O)(=O)N2CCOCC2)c1)c1ccccc1 (configuration not stated)	13%	?	10µM*	-20%	nt	nt
NC(=O)COC(=O)c1ccc2noc(-c3ccccc3)c2c1	2%	78%	nt	1%	57*	81*
O=C(Nc1ccc(Cc2nc3ccccc3s2)cc1)c1ccncc1	-3%	?	-20%	10µM*	10	-6
CCN1CCN(C(=O)c2cc(COc3ccc(F)c(F)c3)on2)[C@@H](C)C1=O	6%	nt	nt	nt	nt	nt
Cc1ccc2sc(N(CCCN(C)C)C(=O)CCS(=O)(=O)c3ccccc3)nc2c1C	-4%	6.6µM*	39%	?	10	-1
COc1ccc(C2C=C(Nc3ccccc3)C(=O)N2c2ccccc2)cc1OC (configuration not stated)	2%	?	-4%	-6%	38*	66*
C/C(Cn1nnc([N+](=O)[O-])n1)=N\NC(=O)c1ccccc1	37%	15µM*	?	?	24*	54*
CC(C)n1c2ccccc2c2nc3ccccc3nc21	134%	nt	?	13µM*	9	31
COc1cc2ccccc2cc1C(=O)Nc1ccccc1Cl	33%	32%	?	?	86*	71*
CCOc1ccc(NC(=O)[C@@H](NC(=O)c2ccccc2Br)C(C)C)cc1	11%	15µM*	nt	-7%	5	2
SMILES	AMA1 RON2 block	Pf growth 96h	Pf growth 48h	HCV inh	CHX counter	Shiga inhibitor
COc1cc(C(C)n2nnc3ccccc32)ccc1O (configuration not stated)	-7%	nt	nt	nt	nt	nt
CCCS/C(N)=N/N=C/c1cc(C)ccc1O	-2%	nt	270%	?	42*	145*
COC(=O)COc1cccc(NC(=O)c2ccccc2)c1	-8%	41%	16%	14%	1	-6
CC(Oc1cc2oc(=O)c3c(c2cc1Cl)CCC3)C(=O)NCCCn1ccnc1 (configuration not stated)	-2%	?	7%	-5%	-4	-12
CCC1Oc2nc(SC)nnc2-c2ccccc2N1C(=O)c1ccccc1 (configuration not stated)	-1%	-21%	-18%	-3%	16*	41
COCCOc1ccc(C(F)(F)F)cc1Nc1nc2ccccc2o1	31%	51%	16%	14µM*	30*	100*
COc1cccc2c1C(=O)c1c(O)c3c(c(O)c1C2=O)C[C@@](O)(C(=O)CO)C[C@@H]3OC1C[C@@H](N)[C@H](O)[C@H](C)O1 (some centres not stated)	nt	nt	nt	nt	1	18
COc1ccc(CNC(=O)C2CCC(=O)N(CCCN3CCCC3=O)C2)c(OC)c1 (configuration not stated)	-6%	-21%	5%	18%	-1	-6
Cc1ccc(C(=O)Nc2cc(Cl)ccc2N2CCCCC2)s1	10%	?	nt	?	-4	9
COc1ccc(O)c(/C=N/Nc2nc3ccccc3[nH]2)c1	?	2%	1.9µM*	4%	49*	82*
O=C(c1cc(-c2ccc(O)cc2)on1)N1CCN(c2ccc(F)cc2)CC1	-13%	45%	-14%	?	7	5
NNC(=O)c1cc2ccccc2cc1O	35%	10%	?	36%	7	10
Cc1ccc(S(=O)(=O)N2C[C@H]3C(=O)C[C@@H](c4ccccc4)N(S(=O)(=O)c4ccc(C)cc4)[C@H]3C[C@H]2c2ccccc2Cl)cc1	-3%	nt	nt	nt	nt	nt
O=C1/C(=C\c2ccccc2)CCc2c1[nH]c1ccccc21	23%	92%	35%	?	42*	52*
Cc1c(Cl)cccc1NC(=S)NC1CCN(C(C)C)CC1	7%	9%	?	-21%	0	-5
COc1cc(C(=O)O[C@H]2C/C(C)=C/CC[C@]3(C)O[C@@H]3C(O)C2C(C)C)cc(OC)c1OC (some centres not stated)	-14%	4.1µM*	?	-13%	-4	-2
CC(C)(C)NC(=S)N/N=C/c1c(Cl)cccc1Cl	68%	2.9µM*	3.7µM*	-19%	9	-1
CC1(C)C[C@H]2C=C(C=O)[C@]3(C=O)C[C@]3(C)[C@H]2C1	12%	?	?	3.2µM*	-9	-21
CN(CC(=O)O)Cc1oc(CO)cc(=O)c1O	49%	nt	nt	27%	nt	nt
CC(C)Oc1ccc(C(=O)NCc2cccs2)cc1	7%	23%	nt	-19%	50*	36*
CCc1ccc(OCC(=O)O/N=C(\N)Cc2ccc([N+](=O)[O-])cc2)cc1	10%	0%	15%	-1%	6	-2
COc1ccc(CSCC(=O)Nc2ccccc2)cc1[N+](=O)[O-]	8%	59%	18%	-3%	-3	-9
Cc1ccc(-c2cn3cccc(C)c3n2)cc1	-17%	?	-41%	7%	33*	51*
Cc1nc(-c2nnc(-c3ccccc3)o2)c(C(F)(F)F)o1	38%	12%	55%	13%	28*	49*
